# In PubChem BioAssay (NCATS):
# Inconclusive results are not listed. A call without a number means that no potency is given here. Calls of active or inactive are those of the source. Calls follow the shape of the dose curve; as a rule, active = well fitted inhibition curve with a large enough effect; inconclusive = small, poorly fitted or top-dose-only effect; inactive = no such curve, though single readings can be large or run the other way.
# Experiment: NS1 protein of Zika virus - qHTS assay to identify small molecule inhibitors in human HEK 293 cells (AID 1347053); also: nearly all actives have a fitted effect of over 55% in size
# Details: HEK293 ZIKV MR766 infection, NS1 TR-FRET, 24 h; series mostly up to 46.1 µM
# Text: National Center for Advancing Translational Sciences [NCATS]
# Johns Hopkins University School of Medicine
# The non-structural 1 (NS1) protein of zika virus is known to associate with the viral replication complex. This cell-based TR-FRET ZIKV NS-1 assay measures the increased NS-1 protein in human HEK 293 cells after a 24-hour Zika virus infection by a TR-FRET assay readout. A decrease in the Time-resolved fluorescence energy transfer (TR-FRET) signal in this assay by small molecule treatment indicates an inhibitory effect of the small molecule on the expression of Zika virus NS1 correlating with Zika virus replication.
# HEK 293 cells were cultured in EMEM (ATCC, Cat. # 30-2003) medium with 10% fetal bovine serum (GE healthcare Life Sciences, Cat. # SH30071.03), and 1% Pen/Strep (Gibco, Cat. # 15140-122). Cells were seeded in the assay plate and incubated at 37 C with 5% CO2 for 20 hours. Compounds were added to cells and incubated for one hour before addition of ZIKV MR766 strain solution to cells (MOI = 0.5). After an incubation at 37 C for 24 hours, the reagent mixture of TR-FRET ZIKV NS1 assay using two anti-ZIKV NS1 antibodies was added to assay plates. The TR-FRET signals in assay plates were measured using an Envision plate reader (PerkinElmer). Data were normalized by using the cell-containing wells without ZIKV as a negative control (0% NS-1) and wells containing ZIKV infected cells as a positive control (100% NS-1 level).
# Potency is read from the fitted curve at half-maximal effect.
row,SMILES,Potency
1,CN1CCN(C2=Nc3ccccc3Sc3ccc(Cl)cc32)CC1,inactive
2,CC(C)(C)NC[C@H](O)COc1nsnc1N1CCOCC1,inactive
3,CCN(CC)CCOC(=O)C1(c2ccccc2)CCCC1,inactive
4,CCc1oc2ccccc2c1C(=O)c1cc(Br)c(O)c(Br)c1,inactive
5,CC(C)Nc1cccnc1N1CCN(C(=O)c2cc3cc(NS(C)(=O)=O)ccc3[nH]2)CC1,inactive
6,Cl/C(=C\n1cncn1)c1ccc(Cl)cc1Cl,inactive
7,CCN(CC)CCOc1ccccc1C(=O)CCc1ccccc1,inactive
8,CCNC(=O)NCc1cccc(Cl)c1,inactive
9,Cc1ccccc1OCC(O)CO (stereo not given),inactive
10,Cc1c[nH]c2ccccc12,inactive
11,Cn1c(=O)c2[nH]c(Br)nc2n(C)c1=O,inactive
12,CCN1CCN(C(=O)N[C@@H](C(=O)N[C@@H]2C(=O)N3C(C(=O)O)=C(CSc4nnnn4C)CS[C@H]23)c2ccc(O)cc2)C(=O)C1=O,inactive
13,O=C(O)P(=O)(O)O,inactive
14,Cc1ccc(S(=O)(=O)NC(=O)NC2CCCC2)cc1,inactive
15,C#C[C@]1(O)CC[C@H]2[C@@H]3CCC4=CC(=O)CC[C@@H]4[C@H]3CC[C@@]21CC,inactive
16,CC(C)(C)NCC(O)COc1cccc2c1C[C@H](O)[C@H](O)C2 (stereo not given in full),inactive
17,C[C@@H](O)[C@H]1C(=O)N2C(C(=O)O)=C(S[C@@H]3CN[C@H](CNS(N)(=O)=O)C3)[C@H](C)[C@H]12,inactive
18,O=C(O)CCC(=O)Nc1ccc(S(=O)(=O)Nc2nccs2)cc1,inactive
19,CCC1NC(=O)c2cc(S(N)(=O)=O)c(Cl)cc2N1 (stereo not given),inactive
20,O=S(c1cc(Cl)cc(Cl)c1O)c1cc(Cl)cc(Cl)c1O,inactive

row,SMILES,Potency
1,C=C1c2cccc(O)c2C(O)=C2C(=O)[C@]3(O)C(O)=C(C(N)=O)C(=O)[C@@H](N(C)C)[C@@H]3[C@@H](O)[C@H]12,inactive
2,CCOC(=O)[C@H](CCc1ccccc1)N[C@@H](C)C(=O)N1[C@H](C(=O)O)C[C@H]2CCCC[C@@H]21,inactive
3,CCCCN=C(N)N=C(N)N,inactive
4,CCCCc1cc2ccccc2c(OCCN(C)C)n1,inactive
5,CCCCCCCCCCCCCC(=O)OC(C)C,inactive
6,FC(F)(F)C(F)(F)C(F)(F)C(F)(F)C(F)(F)C(F)(F)C(F)(F)C(F)(F)Br,inactive
7,Cc1ccc2c(Br)cc(Br)c(O)c2n1,inactive
8,O=c1[nH]c(=O)n([C@H]2C[C@H](O)[C@@H](CO)O2)cc1F,inactive
9,CC[C@H](c1ccc(O)cc1)[C@@H](CC)c1ccc(O)cc1,inactive
10,CCN1/C(=C/C=C/c2sc3ccccc3[n+]2CC)Sc2ccccc21,3.55 µM (active)
11,CO[C@]12C[C@@H](COC(=O)c3cncc(Br)c3)CN(C)[C@@H]1Cc1cn(C)c3cccc2c13,inactive
12,Cc1c(-c2ccccc2)oc2c(C(=O)OCCN3CCCCC3)cccc2c1=O,inactive
13,Cc1cccc(C)c1NC(=O)CN1CCCCCC1,inactive
14,O=C(O)CCNC(=O)c1ccccc1,inactive
15,CCc1cc(Cl)c(OC)c(C(=O)NC[C@@H]2CCCN2CC)c1O,inactive
16,Cc1nc(-c2ccc(Cl)cc2)oc1COC(C)(C)C(=O)O,inactive
17,c1ccc(-c2nc[nH]c2-c2ccccc2)cc1,inactive
18,CC(O)Cn1cnc2c1c(=O)n(C)c(=O)n2C (stereo not given),inactive
19,C[N+]12CCC(CC1)C(OC(=O)C(O)(c1ccccc1)c1ccccc1)C2 (stereo not given),inactive
20,c1ccc(CC2=NCCN2)cc1,inactive
